Screening data as filed in PubChem BioAssay.
Compounds with a hit are over-represented: about 6.3% of the library has one in this group of screens.
TIM10 inh: TIM10 yeast growth inhibition; AID 463195; inhibition, % at 10 µM; 1.4% of 330,000 active; S. cerevisiae TIM10 strain growth, BacTiter-Glo luminescence, 24 h;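 active means inhibition of 40% or more at the single tested concentration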;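 further: wild-type TIM10 isogenic control strain grown at permissive 25 °C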
tim10-1 inh: inhibits growth of tim10-1 mutant yeast; S. cerevisiae tim10-1 ts strain growth, BacTiter-Glo, 24 h; inhibition, % at 20 µM; 2.2% of 330,000 active; AID 463190;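 active means inhibition of at least 40%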;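 further: mutant grown at 25 °C; 0% = DMSO wells with yeast and 100% = wells holding no yeast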
tim23-1 inh: growth inhibitors of tim23-1 mutant yeast | S. cerevisiae tim23-1 growth, BacTiter-Glo luminescence, 24 h | inhibition, % at 20 µM | 1.3% of 330,000 active | AID 463212;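 active means growth inhibition of the mutant yeast at or above 50%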;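 further: temperature-sensitive mutant grown at 25 °C; plate controls were DMSO-treated mutant yeast for no effect and medium wells lacking yeast for full effect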
Mdm2 MdmX PPI: human Mdm2/MdmX binding inhibition; SaOS-2 split-luciferase Mdm2/MdmX complementation, luminescence; 3% of 330,000 active; AID 485346; inhibition, % at 8 µM;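 active means inhibition of at least 50% at 8 µM in the primary screen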
Target sequence (O15151 whole entry, looked up): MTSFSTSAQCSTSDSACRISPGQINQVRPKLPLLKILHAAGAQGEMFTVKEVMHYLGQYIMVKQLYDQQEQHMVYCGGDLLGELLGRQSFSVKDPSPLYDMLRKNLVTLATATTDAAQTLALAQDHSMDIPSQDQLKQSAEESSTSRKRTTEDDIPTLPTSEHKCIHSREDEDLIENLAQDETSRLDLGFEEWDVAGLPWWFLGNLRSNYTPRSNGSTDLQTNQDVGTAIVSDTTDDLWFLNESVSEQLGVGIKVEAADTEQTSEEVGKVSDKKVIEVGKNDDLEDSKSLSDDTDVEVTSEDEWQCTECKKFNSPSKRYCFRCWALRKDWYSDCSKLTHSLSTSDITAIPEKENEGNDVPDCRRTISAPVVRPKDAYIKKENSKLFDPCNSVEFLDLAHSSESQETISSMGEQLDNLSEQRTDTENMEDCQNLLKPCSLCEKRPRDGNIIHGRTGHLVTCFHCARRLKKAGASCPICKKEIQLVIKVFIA
Target sequence (Q00987 whole entry, looked up): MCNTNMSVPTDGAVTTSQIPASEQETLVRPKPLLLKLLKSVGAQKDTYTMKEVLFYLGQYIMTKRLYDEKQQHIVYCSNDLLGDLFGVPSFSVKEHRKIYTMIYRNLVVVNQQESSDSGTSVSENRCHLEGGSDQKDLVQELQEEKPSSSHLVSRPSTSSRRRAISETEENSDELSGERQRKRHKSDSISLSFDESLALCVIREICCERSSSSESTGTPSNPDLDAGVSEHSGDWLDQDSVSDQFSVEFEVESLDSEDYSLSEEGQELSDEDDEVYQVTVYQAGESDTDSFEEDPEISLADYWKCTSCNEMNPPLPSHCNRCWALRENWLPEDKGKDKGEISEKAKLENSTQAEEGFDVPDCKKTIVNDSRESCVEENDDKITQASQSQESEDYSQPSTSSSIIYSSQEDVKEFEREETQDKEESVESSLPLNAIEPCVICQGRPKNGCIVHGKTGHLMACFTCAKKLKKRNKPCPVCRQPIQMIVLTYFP
MPTP inh: inhibitors of mitochondrial permeability transition pore | isolated mouse mitochondria, Ca2+ swelling absorbance, 30 min | inhibition, % at 10 µM | 1.4% of 360,000 active;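 active means inhibition of 50% or more, scaled per plate between neutral and stimulator controls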;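 further: 0% = DMSO wells given calcium and 100% = 1 mM EGTA wells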
Mdm2 MdmX conf: confirmation of human Mdm2/MdmX interaction inhibitors; shares compounds with Mdm2 MdmX PPI; Mdm2-MdmX binding, luminescent assay; inhibition, % at 8 µM; 55% of 10,000 active; in the data active means inhibition above about 40%
Full FLuc ctr: full-length luciferase inhibition in Mdm2/MdmX counter-screen. 77% of 6,200 active. SaOS-2 full-length luciferase counterscreen, luminescence. shares compounds with Mdm2 MdmX PPI. inhibition, % at 8 µM. AID 504607;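 active means mean inhibition at 8 µM reaching about 37%, which flags the compound as non-specific, limit read from the data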;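 further: p53-null SaOS-2 cells with luciferase driven by a doxycycline-inducible promoter; compound on cells about two nights before reading with doxycycline added after day one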
An asterisk follows results filed as active.

CCOC(=O)N(C)c1c(CC)nc2c(OCc3ccccc3C)cccn12 was read as MPTP inh 0.8.
`Cc1nc(C(=O)Nc2ccccc2)sc1C1(C)CC(c2cccc([N+](=O)[O-])c2)=NO1` (centres undefined) gave TIM10 inh -59.1, tim10-1 inh -17.2, tim23-1 inh -14.0, Mdm2 MdmX PPI 85.4*, MPTP inh -2.6, Mdm2 MdmX conf 63.1* and Full FLuc ctr 49.5*.
CCc1ccc(-n2nc3cc(C)c(N)cc3n2)cc1 was read as TIM10 inh 13.4, tim10-1 inh 24.4, tim23-1 inh 24.0, Mdm2 MdmX PPI -94.9 and MPTP inh -0.1.
Screening O=C(CSCc1ccc([N+](=O)[O-])cc1)Nc1ccccc1C(=O)O returned TIM10 inh -9.3, tim10-1 inh -4.0, tim23-1 inh 3.7, Mdm2 MdmX PPI 2.8 and MPTP inh -0.4.
`Cc1noc(C)c1NC(=O)N1C[C@H](O)COC[C@H]2O[C@@H](CC(=O)NCC3CCCCC3)CC[C@@H]21` gave MPTP inh 4.3.
COc1ccncc1-c1ccccc1C1=CC(=O)CC(C)(C)C1=O was read as MPTP inh -0.3.
Cc1cccc(C(=O)N[C@H](C(=O)Nc2nc3ccccc3[nH]2)C(C)C)c1 was read as TIM10 inh -5.0, tim10-1 inh -9.6, tim23-1 inh -5.5, Mdm2 MdmX PPI 73.5*, MPTP inh 0.3, Mdm2 MdmX conf 68.2* and Full FLuc ctr 99.6*.
For COc1ccc(CN(CCC(c2ccccc2)c2ccc(OC(C)C)cc2)C(=O)CCl)cc1OC (centres undefined) the results were TIM10 inh 23.3, tim10-1 inh 31.3, tim23-1 inh 31.9, Mdm2 MdmX PPI 100.5*, MPTP inh 1.3, Mdm2 MdmX conf 85.2* and Full FLuc ctr 55.1*.
Screening O=C(Nc1ccc(N2CCCCC2)c(Cl)c1)c1cccnc1 returned TIM10 inh 15.7, tim10-1 inh 24.8, tim23-1 inh 3.2, Mdm2 MdmX PPI 66.5*, MPTP inh 0.3, Mdm2 MdmX conf 46.4* and Full FLuc ctr 49.6*.
O=C(c1ccc(Cn2cc(Cl)cn2)cc1)N1CCN(c2ccccc2)CC1 was read as TIM10 inh 13.3, tim10-1 inh 33.7, tim23-1 inh 31.5, Mdm2 MdmX PPI 1.2 and MPTP inh 4.0.
C/C(=N\Nc1ccc2nncn2n1)c1ccccn1 was read as TIM10 inh -59.6, tim10-1 inh -29.4, tim23-1 inh 32.8, Mdm2 MdmX PPI 80.7*, MPTP inh -2.7, Mdm2 MdmX conf 84.4* and Full FLuc ctr 47.8*.
For CC(C)CNC(=O)Nc1ccc(F)c(Cl)c1 the results were TIM10 inh -3.5, tim10-1 inh 5.9, tim23-1 inh 5.4, Mdm2 MdmX PPI -3.1 and MPTP inh 36.5.
For Cc1ccc(S(=O)(=O)N(C)C[C@H]2Oc3c(NC(=O)Nc4cccc5ccccc45)cccc3C(=O)N([C@@H](C)CO)C[C@@H]2C)cc1 the results were TIM10 inh 8.5, tim10-1 inh 19.4, tim23-1 inh 22.7, Mdm2 MdmX PPI 59.6*, MPTP inh 0.6, Mdm2 MdmX conf 37.4 and Full FLuc ctr 46.6*.
Cn1nc(C(F)(F)F)c(C#N)c1N1CCN(c2ccccc2)CC1 was read as TIM10 inh -41.7, tim10-1 inh -12.5, tim23-1 inh -22.6, Mdm2 MdmX PPI 40.8 and MPTP inh 0.6.
For COc1ccc(-c2nc3c(C)cc(Br)cn3c2Cc2cccc(F)c2)cc1OC the results were MPTP inh 1.1.
For Clc1ccc(Cn2ncc3c(N4CCCCC4)ncnc32)cc1 the results were TIM10 inh 12.0, tim10-1 inh 23.6, tim23-1 inh 24.1, Mdm2 MdmX PPI 14.0 and MPTP inh -1.5.
C[C@@H]1CN([C@H](C)CO)C(=O)Cc2cc(NC(=O)Nc3ccccc3)ccc2O[C@@H]1CN(C)Cc1ccc2c(c1)OCO2 was read as TIM10 inh -10.0, tim10-1 inh -12.3, tim23-1 inh -9.7, Mdm2 MdmX PPI 53.2*, MPTP inh 0.2 and Mdm2 MdmX conf 18.3.
For C[C@H](CO)N1C[C@H](C)[C@H](CN(C)Cc2ccccc2)Oc2ccc(NC(=O)Nc3ccc(F)cc3)cc2C1=O the results were TIM10 inh 1.6, tim10-1 inh -7.2, tim23-1 inh 2.7, Mdm2 MdmX PPI 64.6*, MPTP inh 1.7 and Mdm2 MdmX conf 27.4.
Cn1c(=O)[nH]c(=O)c2c1nc(N1CCN(c3ccccc3)CC1)n2CCSc1ncccn1 was read as TIM10 inh -5.0, tim10-1 inh 14.6, tim23-1 inh 11.2, Mdm2 MdmX PPI 53.7*, MPTP inh -2.4 and Mdm2 MdmX conf 23.9.
`COc1ccc(CN2C[C@@H](CO)O[C@@H](n3cnc4c(NCc5ccncc5)ncnc43)C2)cc1` gave MPTP inh -0.1.
For COCCn1c(C)cc(C2=NNC(=NC3CC3)SC2)c1C the results were TIM10 inh 4.1, tim10-1 inh 15.0, tim23-1 inh 11.7, Mdm2 MdmX PPI 94.7*, MPTP inh -1.4, Mdm2 MdmX conf 93.8* and Full FLuc ctr 53.1*.
`O=C(N/N=C/c1cccc([N+](=O)[O-])c1)c1cccc(Br)c1` gave TIM10 inh 2.6, tim10-1 inh 0.7, tim23-1 inh -3.1, Mdm2 MdmX PPI -8.6 and MPTP inh 8.1.
COc1ccc2nc(C)cc(SCC(=O)N/N=C/c3ccc(O)cc3O)c2c1 was read as TIM10 inh 12.0, tim10-1 inh 15.3, tim23-1 inh 22.2, Mdm2 MdmX PPI 55.0*, MPTP inh 4.3, Mdm2 MdmX conf 78.8* and Full FLuc ctr 36.6*.
Cc1sc2ncnc(SC(C)C(=O)N3c4ccccc4Sc4ccccc43)c2c1C (centres undefined) was read as TIM10 inh -9.4, tim10-1 inh -5.3, tim23-1 inh 13.2, Mdm2 MdmX PPI 55.0*, MPTP inh 0.7 and Mdm2 MdmX conf 25.4.
CCCS(=O)(=O)NC(=O)C1(C)CCN(C(=O)c2ccc(OC)cc2)C1 (centres undefined) was read as MPTP inh -0.5.
CCOC(=O)C1=C(O)/C(=C/c2cn(CC(=O)NCC3CCCO3)c3ccccc23)SC1=Nc1ccc(C)cc1 (centres undefined) was read as TIM10 inh 5.4, tim10-1 inh 6.5, tim23-1 inh -5.8, Mdm2 MdmX PPI 99.0*, MPTP inh -0.5, Mdm2 MdmX conf 92.2* and Full FLuc ctr 46.6*.
`NS(=O)(=O)c1ccc(NC(=S)NCc2ccc(Cl)cc2)cc1` gave TIM10 inh -8.9, tim10-1 inh 3.5, tim23-1 inh 13.6, Mdm2 MdmX PPI 10.8 and MPTP inh -0.4.
O=C(Nc1ccncc1)C1CC(=O)N(Cc2ccccc2)C1 (centres undefined) was read as MPTP inh -1.1.
`CCOC1=C(C#N)CC2(CC1)c1ccccc1-c1ccccc12` gave MPTP inh -1.1.
O=C(NCc1ccc(F)cc1)c1cc(C2CCCCN2C(=O)CCCc2ccccc2)on1 (centres undefined) was read as MPTP inh 0.6.
